Compound activity as filed in PubChem BioAssay.
Rows were chosen to be rich in hits. Some 19% of all compounds tested hit in one or more screens of this group.
KB-3-1 tox = KB-3-1 parental cell cytotoxicity; KB-3-1 viability, CellTiter-Glo ATP luminescence, 72 h; Potency, µM (doses to about 46.1 µM), actives largely listed as cytotoxic; hit rate 1.4% among 400,000; AID 1347075; further: nearly all actives have a fitted effect of over 60% in size
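Screening of KB-3-1 cells (DMEM, 10% FBS, phenol-red free) ran from lowest to highest compound concentration; after 72 h at 37 °C viability was read luminescently and curves fitted.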
KB-V1 cytotox = KB-V1 MDR subline cytotoxicity; KB-V1 MDR cells viability, CellTiter-Glo, 72 h; Potency, µM (highest dose often 46.1 µM), most hits filed as cytotoxic; hit rate 3.4% among 400,000; further: nearly all actives have a fitted effect of over 60% in size
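Cells of the MDR subline KB-V1 are plated, dosed with compound at multiple concentrations, and incubated 72 h at 37 degrees C; CellTiter-Glo is then added and luminescence read after 10 min.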
TDP1 cell noCPT = qHTS for Inhibitors of human tyrosyl-DNA phosphodiesterase 1 (TDP1): qHTS in cells in absence of CPT. DT40 Tdp1-/- hTDP1 cells, no CPT, ATP luminescence, 48 h. hit rate 15% among 420,000. Potency, µM (series often up to 46.2 µM), usual class: inhibitors; further: nearly all actives have a fitted effect of over 55% in size
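DT40 Tdp1-/-;hTDP1 cells, no CPT (DMSO vehicle only), 400 cells/well; compounds pin-transferred; ≥48 hr, 37 °C; CellTiter-Glo 30 min RT dark, luminescence read.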
HT1080-NT tox = kills 2HG-producing HT-1080-NT fibrosarcoma cells; HT-1080-NT fibrosarcoma viability, CellTiter-Glo ATP luminescence, 48 h; Potency, µM (titrated, usually from 46.1 µM), most hits filed as cytotoxic; hit rate 1.6% among 360,000;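 further: NT is the 2HG producing partner of a matched IDH1 knockdown line; nearly all actives have a fitted effect of over 55% in size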
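Viability of the 2HG-overproducing fibrosarcoma line after 48 hours of compound exposure at 37 degrees C was determined by luminescence with CellTiter-Glo, and concentration-effect curves were then fitted and categorized.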
TDP1 cell CPT = DT40-hTDP1 cell growth loss with CPT; hit rate 12% among 420,000; chicken DT40 Tdp1-/-;hTDP1 cells + 20 nM CPT, ATP luminescence, 48 h; Potency, µM (titrated, usually from 46.2 µM), usual class: inhibitors; further: nearly all actives have a fitted effect of over 55% in size
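Cell growth measured by CellTiter-Glo luminescence after a minimum 48 h, 37 C compound exposure with 20 nM CPT in Tdp1-knockout DT40 cells stably expressing hTDP1, seeded 400/well; qHTS titration format.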
HT1080 IDH1KD tx = kills HT-1080 cells with IDH1 knockdown. HT-1080 IDH1 knockdown viability, ATP luminescence, 48 h. AID 686971. Potency, µM (titrated, usually from 46.1 µM), hits mostly cytotoxic. hit rate 2% among 360,000
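Knockdown cells (IDH1KD HT-1080) received compounds 2 h after plating at 750 cells/well and were kept 48 h at 37 °C in 5% FBS RPMI. A CellTiter-Glo luminescence read gave % activity for curve fitting.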
A number is an active result. The call rests on the fitted dose curve; in most records, active means well fitted curve in the direction sought with a large enough effect; inconclusive means small, poorly fitted or top-dose-only effect, or another doubt; inactive means no such curve, though single readings can be large; an effect the other way counts as inactive or inconclusive.

`CC1=CC2=NC(=O)/C(=C/c3cccs3)C(=N)N2O1` gave KB-3-1 tox inactive, KB-V1 cytotox inactive, TDP1 cell noCPT inactive, HT1080-NT tox inactive, TDP1 cell CPT inactive and HT1080 IDH1KD tx inactive.
For Cc1ccc(CNS(=O)(=O)c2ccc3c(c2)NC(=O)CS3)cc1 the results were KB-3-1 tox inactive, KB-V1 cytotox inactive, TDP1 cell noCPT 14.6µM, HT1080-NT tox inactive, TDP1 cell CPT inconclusive and HT1080 IDH1KD tx inactive.
For COc1ccc(C2=NN(C(=O)CCC(=O)O)C(c3ccc(OC)cc3)C2)cc1 (stereo unspecified) the results were KB-3-1 tox inactive, KB-V1 cytotox inactive, TDP1 cell noCPT inactive, HT1080-NT tox inactive, TDP1 cell CPT inactive and HT1080 IDH1KD tx inactive.
`COC(=O)C1=NN(C(=O)c2ccccc2)C(O)(c2ccc([N+](=O)[O-])cc2)C1` (stereo unspecified) gave KB-3-1 tox inactive, KB-V1 cytotox inactive, TDP1 cell noCPT inactive, HT1080-NT tox inactive, TDP1 cell CPT inactive and HT1080 IDH1KD tx inactive.
Screening Cc1ccc(CN2CCN(Cc3cn[nH]c3C3CCCCC3)CC2CCO)cc1 (stereo unspecified) returned KB-3-1 tox inactive, KB-V1 cytotox inactive, TDP1 cell noCPT inactive, HT1080-NT tox inactive, TDP1 cell CPT inactive and HT1080 IDH1KD tx inactive.
For CCOC(=O)c1cc2c(=O)n3ccccc3nc2n(CC2CCCO2)c1=NC(=O)c1cccc(C)c1 (stereo unspecified) the results were KB-3-1 tox inactive, KB-V1 cytotox inconclusive, TDP1 cell noCPT 5.8µM and TDP1 cell CPT 5.2µM.
CS(=O)(=O)c1ccc(-c2cccc(NC(=O)c3ccco3)c2)nn1 was read as KB-3-1 tox inactive, KB-V1 cytotox inactive, TDP1 cell noCPT 18µM, HT1080-NT tox inactive, TDP1 cell CPT inconclusive and HT1080 IDH1KD tx inactive.
`COc1ccc(N2CCN(C(=O)c3cccc(NC4=NC5CS(=O)(=O)CC5S4)c3)CC2)cc1` (stereo unspecified) gave KB-3-1 tox inconclusive, KB-V1 cytotox inactive, TDP1 cell noCPT inactive, HT1080-NT tox inactive, TDP1 cell CPT inactive and HT1080 IDH1KD tx inactive.
`COc1ccc(Br)cc1CNC(=O)C1CCN(S(=O)(=O)N2CCCC2)CC1` gave KB-3-1 tox inactive, KB-V1 cytotox inconclusive, TDP1 cell noCPT inactive, HT1080-NT tox inactive, TDP1 cell CPT inactive and HT1080 IDH1KD tx inactive.
Screening COc1cc([N+](=O)[O-])ccc1NC(=O)c1cccc(NC(=O)C(C)C)c1 returned KB-3-1 tox inactive, KB-V1 cytotox inconclusive, TDP1 cell noCPT 29.1µM, HT1080-NT tox inactive, TDP1 cell CPT inconclusive and HT1080 IDH1KD tx inactive.
For CCOc1ccc(-c2nn3c(-c4ccccc4)nnc3s2)cc1 the results were KB-3-1 tox inactive, KB-V1 cytotox inactive, TDP1 cell noCPT inconclusive, HT1080-NT tox inactive, TDP1 cell CPT inconclusive and HT1080 IDH1KD tx inactive.
COCC1CCN(C(=O)c2cc(COc3ccc(-n4cncn4)cc3)on2)CC1 was read as KB-3-1 tox inactive, KB-V1 cytotox inactive, TDP1 cell noCPT inactive, HT1080-NT tox inactive, TDP1 cell CPT inconclusive and HT1080 IDH1KD tx inactive.
Screening Cc1nnc(NC(=O)c2ccc(S(=O)(=O)N3CCCCCC3)cc2)o1 returned KB-3-1 tox inconclusive, KB-V1 cytotox inconclusive, TDP1 cell noCPT inconclusive, HT1080-NT tox inactive, TDP1 cell CPT inactive and HT1080 IDH1KD tx inactive.
`FC(F)(F)c1ccc2c(c1)ncc1c(-c3ccccc3)nn(-c3ccccc3)c12` gave KB-3-1 tox inactive, KB-V1 cytotox inactive, TDP1 cell noCPT inactive and TDP1 cell CPT inactive.
`Cc1[nH]c2ccccc2c1C1(O)C(=O)N(C(C)C)c2ccccc21` (stereo unspecified) gave KB-3-1 tox inactive, KB-V1 cytotox inactive, TDP1 cell noCPT inactive, HT1080-NT tox inactive, TDP1 cell CPT inactive and HT1080 IDH1KD tx inactive.
O=C(NC(=S)Nc1ccc(CN2CCOCC2)cc1)c1cccc([N+](=O)[O-])c1 was read as KB-3-1 tox inactive, KB-V1 cytotox inactive, TDP1 cell noCPT inactive, HT1080-NT tox inactive, TDP1 cell CPT inactive and HT1080 IDH1KD tx inactive.
For O=C(Nc1nc(-c2ccco2)c(-c2ccco2)s1)C1CCC1 the results were KB-3-1 tox inactive, KB-V1 cytotox inactive, TDP1 cell noCPT 18.4µM, HT1080-NT tox inactive, TDP1 cell CPT 14.6µM and HT1080 IDH1KD tx inactive.
`O=C(COc1ccc(F)cc1)Nc1ccc(Cl)c(-c2nc3ccccc3[nH]2)c1` gave TDP1 cell noCPT 20.6µM and TDP1 cell CPT inconclusive.
For COc1ccc(NC(=S)N2CCN(c3ccc4c(c3)C3CCN(C(=O)OCc5ccccc5)C4C3)CC2)c(OC)c1 (stereo unspecified) the results were KB-3-1 tox inactive, KB-V1 cytotox inconclusive, TDP1 cell noCPT 5.2µM, HT1080-NT tox inactive, TDP1 cell CPT 7.3µM and HT1080 IDH1KD tx inactive.
For CCOC1=C2CN(S(=O)(=O)c3ccc(C)cc3)[C@H](c3ccccc3)C[C@@H]2N(S(=O)(=O)c2ccccc2)[C@H](c2ccccc2)C1 the results were KB-3-1 tox inactive, KB-V1 cytotox inactive, TDP1 cell noCPT inactive, HT1080-NT tox inactive, TDP1 cell CPT inactive and HT1080 IDH1KD tx inactive.
Screening CN(CCc1ccccc1)C(CCc1ccccc1)C(=O)Nc1ccc2c(c1)OCCO2 (stereo unspecified) returned KB-3-1 tox inactive, KB-V1 cytotox inconclusive, TDP1 cell noCPT inconclusive, HT1080-NT tox inactive, TDP1 cell CPT inconclusive and HT1080 IDH1KD tx inactive.
Screening N#Cc1ccc(-n2c(-c3ccccc3)nnc2-c2ccccc2)cc1C#N returned KB-3-1 tox inactive, KB-V1 cytotox inconclusive, TDP1 cell noCPT 16µM, HT1080-NT tox inactive, TDP1 cell CPT inconclusive and HT1080 IDH1KD tx inactive.
O=C(COC(=O)/C=C/c1cccc(F)c1)NCc1ccc2c(c1)OCO2 was read as KB-3-1 tox inactive, KB-V1 cytotox inactive, TDP1 cell noCPT inactive, HT1080-NT tox inactive, TDP1 cell CPT inactive and HT1080 IDH1KD tx inactive.
COc1cc(OC)c(C2C=C(c3ccc(C)cc3)Nc3c(C(=O)Nc4ccccc4)cnn32)cc1OC (stereo unspecified) was read as KB-3-1 tox inactive, KB-V1 cytotox inactive, TDP1 cell noCPT inconclusive and TDP1 cell CPT inconclusive.
For Cc1ccc(C)c(S(=O)(=O)N2CCN(C(=O)CCc3c[nH]c4ccccc34)CC2)c1 the results were KB-3-1 tox inconclusive, KB-V1 cytotox inactive, TDP1 cell noCPT inactive, HT1080-NT tox inactive, TDP1 cell CPT inactive and HT1080 IDH1KD tx inactive.
`CCCc1cc(=O)oc2cc(C)cc(OCC(=O)Nc3ccc(CN4CCOCC4)cc3)c12` gave KB-3-1 tox inactive, KB-V1 cytotox inconclusive, TDP1 cell noCPT 5.8µM, HT1080-NT tox inconclusive, TDP1 cell CPT 18µM and HT1080 IDH1KD tx inconclusive.
`COc1ccc(Nc2nc(NCC3CCCO3)c3ccccc3n2)c(OC)c1` (stereo unspecified) gave KB-3-1 tox inactive, KB-V1 cytotox inactive, TDP1 cell noCPT 14.6µM, HT1080-NT tox inconclusive, TDP1 cell CPT 16.4µM and HT1080 IDH1KD tx inconclusive.
